According to PubChem BioAssay (EPA / NIEHS):
Values joined by “and” are separate entries in the source; they are usually repeats but may differ in a detail not shown here. Equal entries are not always repeated. Inconclusive results are not listed. A structure can be active in one record and inactive in another. Active and inactive are the calls of the source. How the source made its calls, unless noted: active means hit-call score of the fitted dose curve at least 0.9, where 1 is the maximum; inactive means score below 0.9.

tested on: not listed separately; assay: CCTE_Shafer_MEA_acute_synchrony_index: CCTE's Neural Acute Assay for Synchrony, Shafer Lab (AID 2284027);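 further: fitted for loss of signal so actives lower synchrony relative to DMSO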
Method in brief: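 Readout is percent change in the unitless network synchrony index (0 low, 1 high) between a 40-min baseline and a 40-min recording in compound. Cultures were primary rat cortical neurons on MEAs, treated at 0.03-40 uM on DIV 13 or 15.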

Structure (SMILES)	AC50	outcome
COC(=O)N(OC)c1ccccc1COc1ccn(-c2ccc(Cl)cc2)n1	1.73 µM (active)	–
CCCN(CCC)c1c([N+](=O)[O-])cc(S(N)(=O)=O)cc1[N+](=O)[O-]	5 µM (active)	–
Fc1ccc(Oc2ccnc3cc(Cl)cc(Cl)c23)cc1	–	inactive
CC1COC(Cn2cncn2)(c2ccc(Oc3ccc(Cl)cc3)cc2Cl)O1 (stereo not drawn)	11.5 µM (active)	–
CCNc1nc(Cl)nc(NC(C)C)n1	20 µM (active)	–
COP(N)(=O)SC (stereo not drawn)	–	inactive
CCCCNC(=O)OCC#CI	15.5 µM (active)	–
CCOP(=S)(OCC)SCn1c(=O)oc2cc(Cl)ccc21	29.3 µM (active)	–
OC(c1ccc(Cl)cc1)(c1cncnc1)c1ccccc1Cl (stereo not drawn)	3.05 µM (active)	–
CCCC1COC(Cn2cncn2)(c2ccc(Cl)cc2Cl)O1 (stereo not drawn)	17.5 µM (active)	–
CC(Oc1ccc(Cl)cc1Cl)C(=O)O (stereo not drawn)	–	inactive
CON(C)C(=O)Nc1ccc(Cl)c(Cl)c1	6.56 µM (active)	–
O=C(O)c1nc(Cl)ccc1Cl	–	inactive
CS/C(C)=N/OC(=O)N(C)SN(C)C(=O)O/N=C(\C)SC	27.8 µM (active)	–
COC(=O)C(C)Oc1ccc(Oc2ccc(Cl)cc2Cl)cc1 (stereo not drawn)	20 µM (active)	–
CC(C)(C)c1ccc(CSc2cnn(C(C)(C)C)c(=O)c2Cl)cc1	3.24 µM (active)	–
CC(C)Oc1cc(-n2nc(C(C)(C)C)oc2=O)c(Cl)cc1Cl	–	inactive
Cc1c(F)c(F)c(COC(=O)C2C(/C=C(\Cl)C(F)(F)F)C2(C)C)c(F)c1F (stereo not drawn)	0.433 µM (active)	–
COc1ccc(C(c2ccc(OC)cc2)C(Cl)(Cl)Cl)cc1	27.4 µM (active)	–
C=CCC1=C(C)C(OC(=O)C2C(C=C(C)C)C2(C)C)CC1=O (stereo not drawn)	5.52 µM (active) and 2.93 µM (active)	–
N#CC(CCc1ccc(Cl)cc1)(Cn1cncn1)c1ccccc1 (stereo not drawn)	–	inactive

molecular target: Estrogen receptor (Homo sapiens) (UniProt P03372); assay: CCTE_Deisenroth_AIME_384WELL_LUC_Active: CCTE's 384-well Estrogen Receptor Transactivation Assay with AIME metabolic competence (ERTA luciferase; metabolism positive), Deisenroth Lab (AID 2284030; active means hit-call score of the fitted dose curve at least 0.9, where 1 is the maximum)
Method in brief: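 Readout: bioluminescent luciferase induction in VM7Luc4E2 cells 24 hour after receiving medium from a 2 h rat hepatic S9 (induced, alginate microsphere) metabolism step. Concentrations 0.002 - 200 uM; activity scaled to 17beta-estradiol positive control.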

Sequence of Estrogen receptor (Homo sapiens) (P03372 whole entry, looked up): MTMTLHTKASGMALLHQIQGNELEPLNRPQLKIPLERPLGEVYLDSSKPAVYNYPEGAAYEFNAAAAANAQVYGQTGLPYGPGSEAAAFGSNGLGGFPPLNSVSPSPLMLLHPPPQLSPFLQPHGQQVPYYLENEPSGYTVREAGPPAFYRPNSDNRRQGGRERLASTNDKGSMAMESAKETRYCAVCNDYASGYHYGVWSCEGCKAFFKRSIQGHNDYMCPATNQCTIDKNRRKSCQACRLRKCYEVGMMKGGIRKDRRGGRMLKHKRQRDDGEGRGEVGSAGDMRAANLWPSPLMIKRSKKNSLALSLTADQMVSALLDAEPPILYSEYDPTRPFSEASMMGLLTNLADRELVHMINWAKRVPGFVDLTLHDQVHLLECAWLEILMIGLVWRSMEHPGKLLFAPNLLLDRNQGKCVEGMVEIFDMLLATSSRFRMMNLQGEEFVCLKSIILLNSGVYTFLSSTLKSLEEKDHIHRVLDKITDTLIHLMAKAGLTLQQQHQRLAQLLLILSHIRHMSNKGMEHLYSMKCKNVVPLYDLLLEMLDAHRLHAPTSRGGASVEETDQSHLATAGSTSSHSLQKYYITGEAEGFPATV

Structure (SMILES)	outcome
COC(=O)N(OC)c1ccccc1COc1ccn(-c2ccc(Cl)cc2)n1	inactive
COP(N)(=O)SC (stereo not drawn)	inactive
CC(Oc1ccc(Cl)cc1Cl)C(=O)O (stereo not drawn)	inactive
O=C(O)c1nc(Cl)ccc1Cl	inactive
Cc1c(F)c(F)c(COC(=O)C2C(/C=C(\Cl)C(F)(F)F)C2(C)C)c(F)c1F (stereo not drawn)	inactive

tested on: not listed separately; assay: CCTE_Shafer_MEA_dev_per_burst_spike_percent: CCTE's Neural Network Formation Assay for Percent of Spikes in a Burst, Shafer Lab (AID 2284032);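 on AC50: fitted as a decrease in burst spike percentage below DMSO baseline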
Method in brief: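 Rat primary cortical neurons on 16-electrode MEA wells, dosed from plating day 0 for 12 days with renewal on DIV 5 and 9; spikes-in-bursts percentage averaged over bursting electrodes, collapsed as AUC across days 5, 7, 9, 12; loss direction versus DMSO.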

Structure (SMILES)	AC50	outcome
COC(=O)N(OC)c1ccccc1COc1ccn(-c2ccc(Cl)cc2)n1	184 nM (active) and 27 nM (active)	–
CCNc1nc(Cl)nc(NC(C)C)n1	–	inactive
COP(N)(=O)SC (stereo not drawn)	–	inactive
CCCCNC(=O)OCC#CI	3.25 µM (active) and 1.37 µM (active)	–
CC(C)(C)c1ccc(CSc2cnn(C(C)(C)C)c(=O)c2Cl)cc1	0.00382 µM (active)	–
Cc1c(F)c(F)c(COC(=O)C2C(/C=C(\Cl)C(F)(F)F)C2(C)C)c(F)c1F (stereo not drawn)	1.83 µM (active)	–
COc1ccc(C(c2ccc(OC)cc2)C(Cl)(Cl)Cl)cc1	4.51 µM (active)	–
C=CCC1=C(C)C(OC(=O)C2C(C=C(C)C)C2(C)C)CC1=O (stereo not drawn)	14.8 µM (active)	inactive

molecular target: Estrogen receptor (Homo sapiens) (UniProt P03372); assay: CCTE_Deisenroth_AIME_384WELL_LUC_Inactive: CCTE's 384-well Estrogen Receptor Transactivation Assay without AIME metabolic competence (ERTA luciferase; metabolism negative), Deisenroth Lab (AID 2284038; active means hit-call score of the fitted dose curve at least 0.9, where 1 is the maximum;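 further: VM7Luc4E2 breast cells given medium preincubated 2 h with S9-free microspheres; hits raise estrogen receptor luciferase signal so potencies reflect agonists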)
Method in brief: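 Metabolism-negative mode: chemicals (10-point, 0.002–200 uM) held 2 h with alginate-water microspheres, then conditioned medium applied to VM7Luc4E2 cells for 24 h. Luciferase induction referenced to 17beta-estradiol.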

Structure (SMILES)	outcome
COC(=O)N(OC)c1ccccc1COc1ccn(-c2ccc(Cl)cc2)n1	inactive
CCNc1nc(Cl)nc(NC(C)C)n1	inactive
COP(N)(=O)SC (stereo not drawn)	inactive
CC(Oc1ccc(Cl)cc1Cl)C(=O)O (stereo not drawn)	inactive
O=C(O)c1nc(Cl)ccc1Cl	inactive
Cc1c(F)c(F)c(COC(=O)C2C(/C=C(\Cl)C(F)(F)F)C2(C)C)c(F)c1F (stereo not drawn)	inactive
C=CCC1=C(C)C(OC(=O)C2C(C=C(C)C)C2(C)C)CC1=O (stereo not drawn)	inactive

tested on: not listed separately; assay: CCTE_Deisenroth_AIME_384WELL_CTox_Inactive: Cytotoxicity Assessment (CTOX) in CCTE's 384-well Estrogen Receptor Transactivation Assay without AIME metabolic competence (metabolism negative), Deisenroth Lab (AID 2284039; active means hit-call score of the fitted dose curve at least 0.9, where 1 is the maximum;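 further: cell viability via live-cell protease substrate cleaved to fluorescent probe; cells exposed 24 h to medium preincubated 2 h with alginate-water beads without S9; loss of fluorescence signal means loss of viability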)
Method in brief: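 VM7Luc4E2 cells, metabolism-negative arm: test chemicals (0.002–200 uM, 10 points) pre-incubated 2 h with alginate-water microspheres, then medium transferred to cells for 24 h. Viability read as protease-substrate cleavage to fluorescent probe; loss-of-signal, bidirectional fitting.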

Structure (SMILES)	AC50	outcome
COC(=O)N(OC)c1ccccc1COc1ccn(-c2ccc(Cl)cc2)n1	19.8 µM (active)	–
CCCCNC(=O)OCC#CI	124 µM (active)	–
CC(C)(C)c1ccc(CSc2cnn(C(C)(C)C)c(=O)c2Cl)cc1	–	inactive
Cc1c(F)c(F)c(COC(=O)C2C(/C=C(\Cl)C(F)(F)F)C2(C)C)c(F)c1F (stereo not drawn)	–	inactive

tested on: not listed separately; assay: CCTE_Shafer_MEA_dev_active_electrodes_number: CCTE's Neural Network Formation Assay for Number of Active Electrodes, Shafer Lab (AID 2284040; active means hit-call score of the fitted dose curve at least 0.9, where 1 is the maximum;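 on AC50: potency for loss of active electrodes versus DMSO so lower counts are hits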)
Method in brief: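 Primary rat cortical neurons on 16-electrode MEA wells, exposed from day 0 through day 12 with compound renewed at DIV 5 and 9 feeds. Active electrodes (mean firing ≥5 spikes/min) counted at DIV 5, 7, 9, 12; trapezoidal AUC across days, loss-of-signal versus DMSO.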

Structure (SMILES)	AC50	outcome
COC(=O)N(OC)c1ccccc1COc1ccn(-c2ccc(Cl)cc2)n1	77 nM (active) and 13.7 nM (active)	–
CCNc1nc(Cl)nc(NC(C)C)n1	–	inactive
COP(N)(=O)SC (stereo not drawn)	–	inactive
CCCCNC(=O)OCC#CI	3.93 µM (active) and 1.81 µM (active)	–
CC(C)(C)c1ccc(CSc2cnn(C(C)(C)C)c(=O)c2Cl)cc1	0.0031 µM (active)	–
Cc1c(F)c(F)c(COC(=O)C2C(/C=C(\Cl)C(F)(F)F)C2(C)C)c(F)c1F (stereo not drawn)	10 µM (active)	–
COc1ccc(C(c2ccc(OC)cc2)C(Cl)(Cl)Cl)cc1	6.74 µM (active)	–
C=CCC1=C(C)C(OC(=O)C2C(C=C(C)C)C2(C)C)CC1=O (stereo not drawn)	10 µM (active) and 14.8 µM (active)	–

molecular target: Estrogen receptor (Homo sapiens) (UniProt P03372); assay: CCTE_Deisenroth_AIME_384WELL_LUC_Shift: CCTE's 384-well Estrogen Receptor Transactivation Assay with AIME metabolic competence data shift (ERTA luciferase; difference in metabolism positive and negative), Deisenroth Lab (AID 2284041);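 further: shift is response with S9 minus without S9 so positive means metabolism raised ER signal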
Method in brief: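 Here, parent compounds undergo 2 h phase I metabolism by PB/BNF-induced rat S9 before 24 h transactivation in VM7Luc4E2 cells; the curve models S9-positive minus S9-negative response over a 10-point series.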

Structure (SMILES)	outcome
COC(=O)N(OC)c1ccccc1COc1ccn(-c2ccc(Cl)cc2)n1	inactive
CCNc1nc(Cl)nc(NC(C)C)n1	inactive
COP(N)(=O)SC (stereo not drawn)	inactive
CCCCNC(=O)OCC#CI	inactive
CC(Oc1ccc(Cl)cc1Cl)C(=O)O (stereo not drawn)	inactive
O=C(O)c1nc(Cl)ccc1Cl	inactive
CC(C)(C)c1ccc(CSc2cnn(C(C)(C)C)c(=O)c2Cl)cc1	inactive
Cc1c(F)c(F)c(COC(=O)C2C(/C=C(\Cl)C(F)(F)F)C2(C)C)c(F)c1F (stereo not drawn)	inactive
C=CCC1=C(C)C(OC(=O)C2C(C=C(C)C)C2(C)C)CC1=O (stereo not drawn)	inactive
